Results published in PubChem BioAssay (Tox21).
Inconclusive results are not listed. Calls of active or inactive are those of the source. Unless noted, the call rests on the fitted dose curve; in most records, active means well fitted curve in the direction sought with a large enough effect in the repeat runs; inconclusive means weak or mixed curves; inactive means no such curve, though single readings can be large; an effect the other way counts as inactive or inconclusive.

How the values were obtained:
[1] = A CellTox Green Cytotoxicity Assay to monitor cytotoxicity in HepG2 cells - 8 hour (AID 1224890); conditions: CellTox Green fluorescence; series mostly up to 76.8 µM; further: nearly all actives have a fitted effect of over 45% in size
How it was run: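 Real-time cytotoxicity: fluorescence of a cell-impermeant cyanine dye binding DNA of dead HepG2 cells, measured repeatedly (0–40 h) during compound exposure at 37 C. Cells seeded 600/well with reagent, dosed after 5 h.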

[2] = qHTS assay to identify small molecule antagonists of the androgen receptor (AR) signaling pathway using the MDA cell line in the presence of 0.5 nM R1881 - cell viability counter screen (AID 1259242); conditions: MDA-kb2 viability, CellTiter-Fluor protease fluorescence, 16 h; series mostly up to 92.4 µM; further: nearly all actives have a fitted effect of over 45% in size
How it was run: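 Live-cell protease activity was measured by CellTiter-Fluor fluorescence after 30 min. Before that, MDA-kb2 MMTV-luciferase cells had 16 hr at 37C without CO2, exposed to test compounds and 0.5 nM R1881 final.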

[3] = molecular target: Estrogen receptor (Homo sapiens) (UniProt P03372); experiment: qHTS assay to identify small molecule antagonists of the estrogen receptor alpha (ER-alpha) signaling pathway using the BG1 cell line in the presence of 0.1 nM 17-beta-estradiol (AID 1259244); conditions: VM7Luc4E2 (BG1) ERE-luciferase, antagonist mode, 0.1 nM E2, 22 h; series mostly up to 92.4 µM; further: nearly all actives have a fitted effect of over 50% in size
Sequence of Estrogen receptor (Homo sapiens) (P03372 whole entry, looked up): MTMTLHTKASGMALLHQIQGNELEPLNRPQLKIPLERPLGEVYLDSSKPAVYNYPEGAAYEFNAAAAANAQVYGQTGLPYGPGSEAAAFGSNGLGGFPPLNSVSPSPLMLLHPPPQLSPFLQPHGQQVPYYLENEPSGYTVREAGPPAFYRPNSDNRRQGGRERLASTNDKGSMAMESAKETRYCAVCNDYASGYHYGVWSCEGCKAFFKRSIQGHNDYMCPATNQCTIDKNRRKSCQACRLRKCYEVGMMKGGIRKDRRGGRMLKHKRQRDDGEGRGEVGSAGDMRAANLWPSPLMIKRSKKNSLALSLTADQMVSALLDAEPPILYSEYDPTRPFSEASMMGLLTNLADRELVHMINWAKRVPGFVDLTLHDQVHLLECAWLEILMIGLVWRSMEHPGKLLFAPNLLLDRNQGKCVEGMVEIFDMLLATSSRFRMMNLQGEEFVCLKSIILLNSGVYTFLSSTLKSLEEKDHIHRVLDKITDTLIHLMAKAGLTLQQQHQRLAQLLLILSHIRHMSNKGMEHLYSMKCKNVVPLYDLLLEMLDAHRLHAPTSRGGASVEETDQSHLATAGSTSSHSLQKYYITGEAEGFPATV
How it was run: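 Luciferase luminescence (ONE-Glo, 30 min at room temperature) was read after 22 hr at 37C exposure to compounds plus 17beta-estradiol at 0.1 nM final. Cells were VM7Luc4E2 with endogenous ER-alpha and an ERE-driven luciferase, pre-cultured 5 days in hormone-depleted medium.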

[4] = qHTS assay to identify small molecule HDAC inhibitors (AID 1259364); conditions: HCT-116 HDAC-Glo I/II luminescence, 2 h; series mostly up to 92.4 µM; further: top concentration of the series differs between compounds; nearly all actives have a fitted effect of over 45% in size
How it was run: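 Luminescence read after 30 min room-temperature HDAC-Glo incubation measures cellular class I/II HDAC activity. Compounds were applied for 2 hr at 37 C to HCT-116 wild-type cells seeded the day before.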

[5] = qHTS assay to identify small molecule HDAC inhibitors - cell viability counter screen (AID 1259365); conditions: HCT-116 viability, CellTiter-Glo ATP luminescence, 2 h; series mostly up to 92.4 µM; further: nearly all actives have a fitted effect of over 50% in size
How it was run: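 Wild-type HCT-116 cells were seeded at 1,500 per well, incubated overnight at 37 C, then exposed to compounds in DMSO for 2hr. Viability was read by CellTiter-Glo luminescence after 30min at room temperature.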

[6] = qHTS assay to identify small molecule agonists of the sonic hedgehog signaling (Shh) pathway - cell viability counter screen (AID 1259366); conditions: NIH/3T3 Gli1-Luc viability, CellTiter-Fluor, 24 h; series mostly up to 92.4 µM; further: nearly all actives have a fitted effect of over 50% in size; further: potency means the concentration at half of the fitted maximal effect
How it was run: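 NIH/3T3-derived 3T3 Gli1-Luc cells (stable Gli1-responsive firefly luciferase reporter) were seeded, rested 4 hr at 37 C/5% CO2, then exposed to compounds in DMSO for 24 hr; viability was read by CellTiter-Fluor fluorescence in the same wells.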

[7] = qHTS assay to identify small molecule antagonists of the sonic hedgehog signaling (Shh) pathway - cell viability counter screen (AID 1259367); conditions: NIH/3T3 Gli1-Luc viability, CellTiter-Fluor, 24 h; series mostly up to 92.4 µM; further: nearly all actives have a fitted effect of over 55% in size; further: potency means the concentration at half of the fitted maximal effect
How it was run: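 Tox21 library chemicals were tested on a Gli1-Luc NIH/3T3 clone (2,000 cells/well) stimulated by conditioned medium; viability was quantified as fluorescence from CellTiter-Fluor reagent added at 23 hr.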

[8] = qHTS assay to identify small molecule agonists of the sonic hedgehog signaling (Shh) pathway (AID 1259368; calls by dose curve; further: nearly all actives have a fitted effect of over 15% in size); conditions: NIH/3T3 Gli1-Luc reporter, luciferase, 24 h, active compounds read high; series mostly up to 92.4 µM
How it was run: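 Luminescence was read after 30 min at room temperature with luciferase reagent. Before that, 3T3Gli1-Luc cells (NIH/3T3 clone, stable Gli1-Luc reporter; 2,000/well) were exposed to compounds for 24 hr at 37C, 5% CO2, compounds being added 4 hr post-plating.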

[9] = qHTS assay to identify small molecule antagonists of the sonic hedgehog signaling (Shh) pathway (AID 1259369; calls by dose curve; further: nearly all actives have a fitted effect of over 45% in size); conditions: NIH/3T3 Gli1-Luc reporter, Shh antagonist, luminescence 24 h; series mostly up to 92.4 µM
How it was run: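 Antagonist mode: compound added to 3T3 Gli1-Luc cells followed by conditioned-medium stimulation, 24 h at 37 C, 5% CO2. Inhibition taken as loss of Gli1-driven luciferase luminescence.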

[10] = molecular target: Estrogen receptor beta (Homo sapiens) (UniProt Q92731); experiment: qHTS assay to identify small molecule agonists of the estrogen receptor beta (ER-beta) signaling pathway (AID 1259377; active means well fitted activation curve with a large enough effect in the signal ratio in the repeat runs, not every such curve was filed as active; the % refers to the signal ratio); conditions: ER-beta-UAS-bla HEK293T, beta-lactamase FRET ratio, 16 h; series mostly up to 92.4 µM
Sequence of Estrogen receptor beta (Homo sapiens) (Q92731 whole entry, looked up): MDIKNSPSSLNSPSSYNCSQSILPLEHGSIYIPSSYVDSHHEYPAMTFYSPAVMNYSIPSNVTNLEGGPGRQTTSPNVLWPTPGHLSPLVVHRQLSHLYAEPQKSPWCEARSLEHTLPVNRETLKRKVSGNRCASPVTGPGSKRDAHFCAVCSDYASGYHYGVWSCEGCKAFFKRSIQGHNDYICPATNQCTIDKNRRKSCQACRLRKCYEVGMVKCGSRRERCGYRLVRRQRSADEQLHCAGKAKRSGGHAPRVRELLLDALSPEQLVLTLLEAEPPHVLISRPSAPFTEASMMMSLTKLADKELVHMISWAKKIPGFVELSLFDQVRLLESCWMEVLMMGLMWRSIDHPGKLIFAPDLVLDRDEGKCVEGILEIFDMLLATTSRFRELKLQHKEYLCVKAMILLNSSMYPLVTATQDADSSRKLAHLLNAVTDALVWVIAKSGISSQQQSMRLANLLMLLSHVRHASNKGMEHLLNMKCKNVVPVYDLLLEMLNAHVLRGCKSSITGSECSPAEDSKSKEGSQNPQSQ
How it was run: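 ER-beta-UAS-bla HEK293T (GripTite) cells carrying a UAS-driven beta-lactamase reporter, in medium with 2% charcoal-stripped FBS, were exposed to compounds for 16 hr at 37C; LiveBLAzer B/G FRET substrate was then added and fluorescence read after 2 hours at room temperature.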

[11] = molecular target: Estrogen receptor beta (Homo sapiens) (UniProt Q92731); experiment: qHTS assay to identify small molecule antagonists of the estrogen receptor beta (ER-beta) signaling pathway (AID 1259378; active means well fitted inhibition curve with a large enough effect in the signal ratio in the repeat runs, not every such curve was filed as active; the % refers to the signal ratio); conditions: ER-beta-UAS-bla HEK293T, beta-lactamase FRET ratio, 16 h; series mostly up to 92.4 µM
How it was run: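 ER-beta-UAS-bla HEK293T cells in 2% charcoal-stripped FBS medium treated with compound plus 1nM final 17-beta-estradiol for 16 hr at 37C. Beta-lactamase reporter read by FRET substrate fluorescence after 2 hours at room temperature.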

[12] = qHTS assay to identify small molecule agonists of the androgen receptor (AR) signaling pathway in the presence of an antagonist - cell viability counter screen (AID 1259379); conditions: MDA-kb2 viability, CellTiter-Fluor, 16 h; series mostly up to 92.4 µM; further: nearly all actives have a fitted effect of over 25% in size; further: potency means the concentration at half of the fitted maximal effect
How it was run: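 Cytotoxicity counter-screen run in the same wells as the nilutamide-challenged (3.0 µM final) AR agonist assay in MDA-kb2 cells. Compounds tested at 15 concentrations for 16 h, 37 °C without CO2; CellTiter-Fluor fluorescence read.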

[13] = qHTS assay to identify small molecule agonists of the estrogen receptor beta (ER-beta) signaling pathway - cell viability counter screen (AID 1259380); conditions: ER-beta-bla HEK293T viability, CellTiter-Glo luminescence, 16 h; series mostly up to 92.4 µM; further: nearly all actives have a fitted effect of over 30% in size; further: potency means the concentration at half of the fitted maximal effect
How it was run: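 Cell viability counter screen: CellTiter-Glo luminescence (30 min, room temperature) measured in the same wells as the beta-lactamase readout, after 16 hr compound exposure at 37C of ER-beta-bla HEK293T cells in 2% charcoal-stripped FBS medium.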

[14] = qHTS assay to identify small molecule antagonists of the estrogen receptor beta (ER-beta) signaling pathway - cell viability counter screen (AID 1259382); conditions: ER-beta-UAS-bla HEK293T viability, CellTiter-Glo luminescence, 16 h; series mostly up to 92.4 µM; further: nearly all actives have a fitted effect of over 55% in size
How it was run: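 Cytotoxicity was measured in the same wells by CellTiter-Glo luminescence after 30 min at room temperature. Cells were ER-beta-bla HEK293T in charcoal-stripped serum, given compound together with 1 nM E2 and incubated 16 h at 37C.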

[15] = molecular target: Estrogen receptor (Homo sapiens) (UniProt P03372); experiment: qHTS assay to identify small molecule agonists of the estrogen receptor alpha (ER-alpha) signaling pathway in the presence of an antagonist (AID 1259383; calls by dose curve; further: top concentration of the series differs between compounds; nearly all actives have a fitted effect of over 15% in size); conditions: VM7Luc4E2 cells, ERE-luciferase, +ICI-182,780, 22 h; series mostly up to 92.4 µM
How it was run: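 Agonist-mode confirmation run in the presence of 10.0nM (final) ICI-182,780 antagonist. The reporter was ERE-driven luciferase in VM7Luc4E2 cells, grown in charcoal-stripped serum. Cells were exposed to 15-concentration compound series for 22hr, then ONE-Glo luminescence was read.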

[16] = qHTS assay to identify small molecule agonists or antagonists of the thyroid stimulating hormone receptor (TSHR) signaling pathway - wild type cell line counter screen (AID 1259384; calls by dose curve); conditions: HEK293 wild type, cAMP HTRF counter-screen, active compounds read high; series mostly up to 92.4 µM
How it was run: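 Wild-type Hek293 cells, 800/well, 18 h at 37C, then compound with Ro20-1724 for 30 min RT. cAMP by HTRF (cAMP-d2/anti-cAMP cryptate), 1 h RT, fluorescence read. 15 concentrations, triplicates.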

[17] = qHTS assay to identify small molecule phospholipidosis (PLD) inducers (AID 1259344; active means well fitted curve in the direction sought with a large enough effect; an effect the other way counts as inactive or inconclusive); conditions: HepG2 phospholipidosis, LipidTOX Red imaging, 24 h; series mostly up to 38.3 µM
How it was run: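 Image-based: LipidTOX Red pit count/intensity per well and per cell; HepG2, 24 h compound at 37 C, PFA fixation, Hoechst counterstain.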

[18] = qHTS assay to identify small molecule antagonists of the estrogen receptor alpha (ER-alpha) signaling pathway using the BG1 cell line in the presence of 0.1 nM 17-beta-estradiol - cell viability counter screen (AID 1259241); conditions: VM7Luc4E2 (BG1) viability, CellTiter-Fluor protease, 22 h, 0.1 nM estradiol agonist added; series mostly up to 92.4 µM; further: nearly all actives have a fitted effect of over 40% in size
How it was run: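 VM7Luc4E2 cells (endogenous ER-alpha, 4×ERE-luciferase), hormone-starved 5 days in charcoal-stripped FBS, were treated with compounds plus 0.1 nM 17beta-estradiol for 22 hr at 37C; viability read in same wells as CellTiter-Fluor live-cell protease fluorescence.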

[19] = molecular target: Androgen receptor (Homo sapiens) (UniProt P10275); experiment: qHTS assay to identify small molecule antagonists of the androgen receptor (AR) signaling pathway using the MDA cell line in the presence of 0.5 nM R1881 (AID 1259243); conditions: MDA-kb2 MMTV-luciferase, R1881 0.5 nM, 16 h; series mostly up to 92.4 µM; further: nearly all actives have a fitted effect of over 50% in size
Sequence of Androgen receptor (Homo sapiens) (P10275 whole entry, looked up): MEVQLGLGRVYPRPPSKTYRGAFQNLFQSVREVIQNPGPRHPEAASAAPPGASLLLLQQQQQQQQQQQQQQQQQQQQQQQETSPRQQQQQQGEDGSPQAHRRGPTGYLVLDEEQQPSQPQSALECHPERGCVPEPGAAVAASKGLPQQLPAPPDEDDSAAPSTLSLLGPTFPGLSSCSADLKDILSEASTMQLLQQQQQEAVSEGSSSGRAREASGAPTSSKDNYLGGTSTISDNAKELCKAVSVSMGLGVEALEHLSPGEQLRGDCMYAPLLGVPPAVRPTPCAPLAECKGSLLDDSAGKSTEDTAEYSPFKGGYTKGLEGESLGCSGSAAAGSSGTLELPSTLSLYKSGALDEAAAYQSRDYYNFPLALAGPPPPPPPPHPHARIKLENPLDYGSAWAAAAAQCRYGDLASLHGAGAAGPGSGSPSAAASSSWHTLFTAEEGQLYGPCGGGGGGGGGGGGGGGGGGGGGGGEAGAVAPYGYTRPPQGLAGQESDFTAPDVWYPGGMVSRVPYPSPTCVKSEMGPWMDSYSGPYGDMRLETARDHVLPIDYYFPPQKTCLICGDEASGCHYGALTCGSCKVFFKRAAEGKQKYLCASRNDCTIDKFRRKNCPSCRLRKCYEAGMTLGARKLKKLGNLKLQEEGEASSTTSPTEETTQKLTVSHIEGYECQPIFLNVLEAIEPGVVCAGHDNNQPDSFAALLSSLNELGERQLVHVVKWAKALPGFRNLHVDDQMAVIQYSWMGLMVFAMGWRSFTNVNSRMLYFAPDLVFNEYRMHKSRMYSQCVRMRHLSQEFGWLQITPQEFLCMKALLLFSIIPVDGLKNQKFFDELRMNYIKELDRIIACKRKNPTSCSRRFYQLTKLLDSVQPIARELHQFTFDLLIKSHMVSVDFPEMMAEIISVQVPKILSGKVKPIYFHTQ
How it was run: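 Luminescent reporter readout (ONE-Glo, 30 min, room temperature) after 16 hr co-treatment of MDA-kb2 cells with test compounds and 0.5 nM R1881 final, at 37C without CO2. The MMTV-driven luciferase responds to both AR and GR.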

[20] = molecular target: Androgen receptor (Homo sapiens) (UniProt P10275); experiment: qHTS assay to identify small molecule agonists of the androgen receptor (AR) signaling pathway in the presence of an antagonist (AID 1259381; calls by dose curve; further: nearly all actives have a fitted effect of over 15% in size); conditions: MDA-kb2 MMTV-luciferase, AR agonist + nilutamide, 16 h; series mostly up to 92.4 µM
How it was run: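 Agonist-mode confirmation run against 3.0 uM final nilutamide: compounds titrated at 15 concentrations onto MDA-kb2 MMTV-luciferase reporter cells. Luminescence measured with ONE-Glo following 16 hr incubation, 37C, 0% CO2.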

Measured: Potency

C=C(C)C(=O)OCCOP(=O)(O)OCCOC(=O)C(=C)C
not listed: [17] | [18] | [19] | [20]
inactive: all other assays above

NS(=O)(=O)c1ccc(NC(=O)CCC(=O)O)cc1
not listed: [3] | [18] | [19] | [20]
inactive: all other assays above

On1nnc2ccccc21
active: [13] 1.54 µM
not listed: [3] | [10] | [11] | [14] | [17] | [18] | [19] | [20]
inactive: all other assays above

Nc1ccc([N+](=O)[O-])c(N)c1
inactive: [1] | [3] | [4] | [5] | [8] | [9] | [13] | [15] | [16]
active: [6] 29.9 µM | [7] 33.5 µM | [12] 29.9 µM

CC(=O)NCc1c(I)c(NC(C)=O)c(I)c(C(=O)O)c1I
not listed: [1] | [7] | [13] | [14]
inactive: all other assays above

C[C@H](N)[C@H](O)c1cccc(O)c1
not listed: [3] | [18] | [19] | [20]
inactive: all other assays above

COc1ccc(Br)c(C)c1
inactive: [1] | [2] | [4] | [5] | [6] | [8] | [9] | [12] | [14] | [16]
